The source of these data is PubChem BioAssay (NCATS).

The target of assay [1] is Calcium and integrin-binding protein 1 (Homo sapiens) (UniProt Q99828). Put plainly: Primary qHTS for Identification of Calcium Integrin Binding Protein 1 (CIB1) Competitor (AID 1508620).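 Also: GST tagged CIB1 binding a fluorescein labelled alphaIIb integrin peptide tracer; top concentration of the series differs between compounds.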 Conditions: CIB1-GST / FITC-alphaIIb peptide fluorescence polarization; series mostly up to 57.7 µM. In a few lines:
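CIB1-GST (1 uM final) and compound incubated 15 min at room temperature before adding FITC-alphaIIb peptide tracer (100 nM final). Competition for binding read by fluorescence polarization (ex 480, em 540) after another 15 min at room temperature.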
For orientation: Quantitative high-throughput screening tests each substance at several concentrations.

The nature of assay [2]: Primary qHTS for inhibitors of nuclear receptor binding SET domain protein 2 (NSD2) in an isogenic RCH-ACV NSD2 p.E1099K mutant (9B) (AID 1645876). Also: nearly all actives have a fitted effect of over 70% in size. Also: potency is read from the fitted curve at half-maximal effect. Conditions: RCH-ACV NSD2 E1099K (9B) viability, CellTiter-Glo, 72 h; series mostly up to 44.9 µM.
Assay [3] in a line: Primary qHTS for inhibitors of nuclear receptor binding SET domain protein 2 (NSD2) in an RCH-ACV wild type WT cells (2C) (AID 1645877). Also: nearly all actives have a fitted effect of over 70% in size. Also: potency is read from the fitted curve at half-maximal effect. As to conditions: RCH-ACV (leukaemia line) NSD2 WT (2C) viability, CellTiter-Glo, 72 h; series mostly up to 44.9 µM.

Each structure is given as a SMILES string. Inconclusive results are not listed. Unmarked numbers belong to inactive results. Calls of active or inactive are those of the source. Calls follow the shape of the dose curve; as a rule, active = well fitted curve in the direction sought with a large enough effect; inconclusive = small, poorly fitted or top-dose-only effect, or another doubt; inactive = no such curve, though single readings can be large; an effect the other way counts as inactive or inconclusive.
% is scaled to controls: 0 for no effect and ±100 for the full control effect.

Calcium and integrin-binding protein 1 (Homo sapiens), sequence (Q99828 whole entry, looked up): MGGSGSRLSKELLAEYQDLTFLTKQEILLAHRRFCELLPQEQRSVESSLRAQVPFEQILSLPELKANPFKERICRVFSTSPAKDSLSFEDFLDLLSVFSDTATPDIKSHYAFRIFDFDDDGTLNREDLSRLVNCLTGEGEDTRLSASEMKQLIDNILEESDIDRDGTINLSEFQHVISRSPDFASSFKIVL

As for `C[C@@H]1[C@H](O)[C@@H]2OC(=O)C3=C2[C@H](CCC3)[C@@]12C[C@@H](c1ccoc1)OC2=O`, the Potency entry in assay [1], in assay [2] and in assay [3] was “inactive” throughout.

Take `COC(=O)C1=COC(OC2OC(CO)C(O)C(O)C2O)C2C(C)C(OC(=O)/C=C/c3ccc(O)cc3)C(O)C12` (stereo not given): the Potency entry in assay [1], in assay [2] and in assay [3] was “inactive” each time.

As for `CC1(C)CC[C@]2(C(=O)O)[C@H](O)C[C@]3(C)C(=CCC4[C@@]5(C)CC[C@H](O[C@@H]6OC[C@@H](O)[C@H](O)[C@H]6O)[C@@](C)(C(=O)O)C5CC[C@]43C)[C@@H]2C1` (stereo not given in full), the Potency result in assay [1], in assay [2] and in assay [3] was “inactive” throughout.

As for `CC1C2=CC(=O)OC2(O)CC2C1C(OC(=O)c1ccccc1)C(OC(=O)c1ccccc1)C1(O)C2(C)CCC(O)C1(C)C(=O)O` (stereo not given), the Potency entry in assay [1], in assay [2] and in assay [3] was “inactive” in each case.

Regarding `CC1=C(CC/C(C)=C/C(=O)O)[C@@]2(C)CCCC(C)(C)C2CC1=O` (stereo not given in full), the Potency entry in assay [1], in assay [2] and in assay [3] was “inactive” in each case.

For `NC(=O)NCCCC(NC(=O)Cc1ccccc1)C(=O)O` (stereo not given), the Potency entry in assay [1], in assay [2] and in assay [3] was “inactive” throughout.

Regarding `O=C(OCC1=C[C@@H](O)[C@@H]2C=CO[C@@H](O[C@@H]3O[C@H](CO)[C@@H](O)[C@H](O)[C@H]3O)[C@H]12)c1ccc(O)cc1`, the Potency result in assay [1], in assay [2] and in assay [3] was “inactive” each time.

Take `CC1(C)CC[C@]2(C(=O)O)CC[C@]3(C)C(=CCC4[C@@]5(C)C[C@@H](O)[C@H](O)[C@@](C)(CO)C5CC[C@]43C)C2C1` (stereo not given in full): the Potency result in assay [1], in assay [2] and in assay [3] was “inactive” throughout.

With `CC1(C)CC[C@]2(C(=O)O[C@@H]3O[C@H](CO)[C@@H](O)[C@H](O)[C@H]3O)CC[C@]3(C)C(=CCC4[C@@]5(C)CC[C@H](O[C@@H]6O[C@H](C(=O)O)[C@@H](O)[C@H](O)[C@H]6OC6OC(CO)C(O)C(O)C6O)C(C)(C)C5CC[C@]43C)[C@@H]2C1` (stereo not given in full), in assay [1], the Potency result is “inactive”. Moreover, the activity change, negative = viability loss in assay [2] is 0.32% [at 9.23 µM]. For the same compound, in assay [3], the activity change, negative = cell killing was -5.08% [at 9.23 µM].

On to `COC(=O)C1=CO[C@@H](O[C@@H]2O[C@H](CO)[C@@H](O)[C@H](O)[C@H]2O)[C@@H]2[C@@H](C)[C@@H](O)C(O)[C@H]12` (stereo not given in full), for which the Potency result in assay [1], in assay [2] and in assay [3] was “inactive” each time.

Regarding `CC(C)C(NC(=O)c1ccc(O)cc1)C(=O)N1CCCC1C(=O)Nc1c(O)cccc1C(=O)O` (stereo not given), the Potency result in assay [1], in assay [2] and in assay [3] was “inactive” each time.

Regarding `CC(=O)NC1CC(=O)C23C(=O)NC(Cc4c[nH]c5ccccc45)C2C(C)=C(C)C(O)C3/C=C/CC(C)/C=C(/C)C(O)C1O` (stereo not given), the Potency result in assay [1], in assay [2] and in assay [3] was “inactive” in each case.

`COc1cc(CCCO)ccc1O[C@@H]1O[C@H](CO)[C@@H](O)[C@H](O)[C@H]1O`: the Potency result in assay [1], in assay [2] and in assay [3] was “inactive” in each case.

Take `C/C=C(\C)C(=O)OC[C@H]1O[C@H](O[C@H]2O[C@H](CO)[C@@H](O)[C@H](O)[C@H]2O[C@@H]2O[C@H](CO)[C@@H](O)[C@H](O)[C@H]2O)[C@H](O[C@@H]2O[C@H](CO)[C@@H](O)[C@H](O)[C@H]2O)[C@@H](O)[C@@H]1O`: the Potency entry in assay [1], in assay [2] and in assay [3] was “inactive” in each case.

Turning to `CC1CCC2(C(=O)O)CCC3(C)C(=CCC4C5(C)C[C@@H](O)[C@@H](O)C(C)(CO)C5CCC43C)C2C1(C)O` (stereo not given in full), the Potency result in assay [1] is “inactive”. Besides, the Potency was 6.32 µM (active) in assay [2] and 3.17 µM (active) in assay [3].

For the compound `COC(=O)[C@]1(Cc2ccc(O)c(CC=C(C)C)c2)OC(=O)C(O)=C1c1ccc(O)cc1`, the Potency entry in assay [1], in assay [2] and in assay [3] was “inactive” in each case.

In the case of `C[C@]1(O)CC[C@@H]2C(C(=O)O)=CO[C@@H](O[C@@H]3O[C@H](COC(=O)/C=C/c4ccc(O)c(O)c4)[C@@H](O)[C@H](O)[C@H]3O)[C@@H]21`, the Potency entry in assay [1], in assay [2] and in assay [3] was “inactive” in each case.

On to `COC(=O)C1=CO[C@@H](O[C@@H]2O[C@H](CO)[C@@H](O)[C@H](O)[C@H]2O)[C@H]2[C@@H]1[C@H](O)[C@H](O)[C@]2(C)O`, for which the Potency result in assay [1], in assay [2] and in assay [3] was “inactive” each time.

With `CC1(C)CC[C@]2(C(=O)O[C@@H]3O[C@H](CO)[C@@H](O)[C@H](O)[C@H]3O)CC[C@]3(C)C(=CCC4[C@@]5(C)CC[C@H](O[C@@H]6O[C@H](C(=O)O)[C@@H](O[C@@H]7O[C@H](CO)[C@@H](O)[C@H](O)[C@H]7O)[C@H](O)[C@H]6O)C(C)(C)C5CC[C@]43C)C2C1` (stereo not given in full), the Potency result in assay [1] is “inactive”. The outcome in assay [2] is “inactive [at 9.23 µM]”. For the same compound, the activity change, negative = cell killing in assay [3] is 2.22% [at 9.23 µM].

For the compound `CC(CC12CCCN1C(=O)C1CCCN1C2=O)OC(N)=O` (stereo not given), the Potency entry in assay [1], in assay [2] and in assay [3] was “inactive” throughout.

On to `C[C@@H](CC[C@@H]1[C@@]2(C)CCCC(C)(C)C2CC[C@@]1(C)O)CC(=O)O` (stereo not given in full), for which the Potency result in assay [1], in assay [2] and in assay [3] was “inactive” each time.

Take `CCN=C1N[C@@H]2[C@@H](O)[C@H](O)[C@@H](CO)O[C@@H]2S1`: the Potency result in assay [1], in assay [2] and in assay [3] was “inactive” each time.

Turning to `CC1(C)C(=O)CCC2(C)C1C(O)C=C1COC(=O)C12O` (stereo not given), the Potency result in assay [1], in assay [2] and in assay [3] was “inactive” throughout.

Take `CC1(C)C2CC[C@]3(C)C(C(=O)C=C4[C@H]5C[C@@](C)(C(=O)O)CC[C@]5(C)CC[C@]43C)[C@@]2(C)CC[C@@H]1O` (stereo not given in full): the Potency entry in assay [1], in assay [2] and in assay [3] was “inactive” throughout.

On to `CC(=O)OCC1OC(O[C@H]2CC[C@@]3(C)C(CC[C@]4(C)C3CC=C3[C@@H]5CC(C)(C)CC[C@]5(C(=O)O)CC[C@]34C)[C@]2(C)CO)C(O)C(O)C1OC1OC(C)C(O)C(OC2OCC(O)C(O)C2O)C1O` (stereo not given in full), for which, in assay [1], the Potency result was “inactive”. Also, the activity change, negative = viability loss in assay [2] is -15.5% [at 9.23 µM]. Also, in assay [3], the activity change, negative = cell killing is -24% [at 9.23 µM].
